The panel holds about 83,000 compounds, 20% with a hit somewhere; the sample as a whole holds those more often.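 How to read the values: 0–100, growth inhibition (40 = 60% inhibited); 0, no net growth; -100 to 0, cell death (-40 = 40% of starting cells died; -100 = all dead).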 Activity calls are given as the source filed them.
These compounds were tested on T-47D breast (assay: NCI-60 one-dose screen, 48 h (100 = growth as untreated, 0 = no growth, -100 = all killed)). Conditions: 10 µM unless noted.
Protocol: Growth inhibition of the T-47D human tumor cell line is measured as a screen for anti-cancer activity. Cells are grown in 96 well plates and exposed to the test compound for 48 hours. Compounds are tested at a single concentration, which is 10^-5 M for most compounds. The reported endpoint is percent growth (GI% or GIPRCNT), where numbers from 0 - 100% represent growth inhibition, and numbers from -100% - 0 represent cell death. For example, a value of 40 represents 60% growth inhibition. A value of 0 means no net growth occurred over the course of the experiment. A value of -40 indicates 40% of cells at the beginning of the experiment died by the end of the experiment. A value of -100 means all cells are dead at the end of the experiment.
NCI-60 Human Tumor Cell Lines Screen was performed using the standard one-dose NCI protocol, which is described in more detail at https://dtp.cancer.gov/discovery_development/nci-60/default.htm.
Compounds with GIPRCNT values below 10 were considered active. Activity score was based on GIPRCNT using the following formula: […]
Score is 0 for GIPRCNT values of 100 or above, 50 for GIPRCNT values of 0, and 100 for GIPRCNT values of -100.

| Compound | growth |
| --- | --- |
| Cc1ccc(-n2cc(/C=N/NC(=O)c3ccncc3)c(-c3ccc(S(C)(=O)=O)cc3)n2)cc1 | 93.1% (inactive) |
| COc1ccc(/C=N/NC2=NC3C(S2)N(C)C(=O)N3C)cc1 (stereo not given) | 26.7% (inactive) |
| CCN(CC)c1cn(-c2ccc(S(N)(=O)=O)cc2)nn1 | 108% (inactive) |
| COc1c(N2CC3CCCNC3C2)c(F)cc2c(=O)c(C(=O)N/N=C/c3ccccc3)cn(C3CC3)c12 (stereo not given) | 101% (inactive) |
| NS(=O)(=O)c1ccc(Nc2nc(SCC(=O)c3ccc(Cl)cc3)nc3c2CCCC3)cc1 | 13.5% (inactive) |
| Cc1cccc2c3c(sc12)C(c1ccc(Cl)cc1)c1c(nc(CC(=O)Nc2ccccc2)[nH]c1=O)O3 (stereo not given) | 47.9% (inactive) |
| CS(=O)(=O)Nc1cc(-c2ccc3ncc(C#N)c(NCc4cccc(F)c4)c3c2)cnc1Cl | 0.599% (active) |
| CCCCCc1ccc(S(=O)(=O)Nc2cccc(-c3csc(NC(=O)CCCCCN4CCN(CCO)CC4)n3)c2)cc1 | 73.5% (inactive) |
| CC(=O)c1ccc(Nc2nc(SCC(C)C)nc(-c3ccc(F)cc3)c2C#N)cc1 | 106% (inactive) |
| NC(N)=Nc1ccc(Oc2cccc(NC(N)=Nc3ccc(Cl)c(C(F)(F)F)c3)c2)cn1 | 32.9% (inactive) |
| Cc1ccc(NC(=O)c2ccc(CN3CCOCC3)c(C(F)(F)F)c2)cc1Oc1ccc(-c2[nH]nc3ncnc(N)c23)cc1 | 11% (inactive) |
| O=S(=O)(NCCCNc1nccc(-c2[nH]c(-c3ccccc3)nc2-c2ccc(Cl)c(O)c2)n1)c1ccc(Br)cc1 | 30% (inactive) |
| COc1cc(OC)cc(C(=O)Nc2sc3c(c2C(N)=O)CCC(=O)C3)c1 | 7.67% (active) |
| CC(C)(C)n1nnnc1C(Nc1cccc2c1OCO2)c1cc2cccc3ccc4cccc1c4c32 (stereo not given) | 65.9% (inactive) |
| O=S(=O)(Oc1ccc(-c2nnc(Nc3ccccc3)s2)cc1)C(F)(F)C(F)(F)C(F)(F)C(F)(F)C(F)(F)C(F)(F)F | 104% (inactive) |
| C[C@H](CCC(=O)NCc1ccc(C(=O)Nc2ccccc2N)cc1)[C@H]1CC[C@H]2[C@@H]3[C@@H](O)C[C@@H]4C[C@H](O)CC[C@]4(C)[C@H]3CC[C@]12C | 48% (inactive) |
| CCNC(=O)N1CCc2cc(OC)c(OCCc3ccc(OC)cc3)cc2C1c1ccc(OC)cc1C (stereo not given) | 42.3% (inactive) |
| CCOC(=O)c1c(N)c(C#N)cn1-c1cc(OC)c(OC)c(OC)c1 | 112% (inactive) |
| Cc1cc(-c2ccc(Cl)cc2)n(Cc2nnc(SCC(=O)Nc3ccc(S(N)(=O)=O)cc3)n2-c2ccc([N+](=O)[O-])cc2)n1 | 70.3% (inactive) |
| Cc1ccc(-c2nnc(SCc3ccc(O)c4ncccc34)o2)cc1 | 13.4% (inactive) |

| Compound | growth |
| --- | --- |
| O=C(NNc1nc2cc(F)c(F)cc2n2c(CN3CC4CNCC4C3)ccc12)c1cnccn1 (stereo not given) | 20.8% (inactive) |
| CCCn1cnc2c(c1=N)C(c1ccc(Cl)cc1)c1sc3c(CC)cccc3c1O2 (stereo not given) | 10.2% (inactive) |
| NS(=O)(=O)c1ccc(Nc2cc(-c3ccccc3)nc(SCC(=O)c3ccccc3)n2)cc1 | 97.5% (inactive) |
| NC(N)=Nc1ccc(Oc2cccc(NC(N)=Nc3ccc(Br)c(C(F)(F)F)c3)c2)cc1 | 55.5% (inactive) |
| Cc1nc(-c2ccccc2O)ccc1C(=O)N=Nc1c(O)[nH]c2ccc(Br)cc12 | 88.9% (inactive) |
| O=C(CN1CCN(c2cc(=O)n(-c3ccccc3)c3ccccc23)CC1)Nc1nc(-c2ccc(Cl)cc2)cs1 | 24.3% (inactive) |
| COc1ccc(C(=O)Nc2ncc(Cc3ccccc3Cl)s2)cc1 | 34.3% (inactive) |
| NS(=O)(=O)c1ccc(Nc2nc(N/N=C/CCc3ccccc3)nc(Nc3ccccc3)n2)cc1 | 102% (inactive) |
| C#Cc1ccc(C(=O)NCc2ccc(/C=C/C(=O)c3nccn3C)cc2)cc1 | 34% (inactive) |
| COc1ccc([C@H]2c3[nH]c4ccccc4c3C[C@H]3C(=O)N(C4CCN(Cc5c(Cl)cccc5Cl)CC4)CC(=O)N23)c(OC)c1 | 83.6% (inactive) |
| CCCCCc1ccc(S(=O)(=O)Nc2cccc(-c3csc(NC(=O)CCCCCN4CCN(C)CC4)n3)c2)cc1 | 43.7% (inactive) |
| O=C(CN1CCN(c2cc(=O)[nH]c3ccc(F)cc23)CC1)Nc1ccc(Cl)cc1 | 66.3% (inactive) |
| CC(C)(C)c1ccc(-c2nnc(-c3nc4ccccc4nc3Cl)o2)cc1 | -70.5% (active) |
| O=C(O)c1cn(C2CC2)c2cc(N3CCN(C(=O)CN4C(=O)CSC4=O)CC3)c(F)cc2c1=O | 106% (inactive) |
| COc1ccc2c(c1)c(CC(=O)[Se]CCC#N)c(C)n2C(=O)c1ccc(Cl)cc1 | 66.7% (inactive) |
| CCCn1cnc2c(c1=N)C(c1ccc(OC)cc1)c1sc3c(CC)cccc3c1O2 (stereo not given) | 27.9% (inactive) |
| COc1ccccc1NCc1cccn1Cc1ccc(F)cc1 | 97% (inactive) |
| COc1ccc2c(c1)c(-c1cc(N)n3nc(-c4cn(C)c5ccc(OC)cc45)cc3n1)cn2C | 96.2% (inactive) |
| COc1cccc2c1CN(C(=O)c1ccc(O)c(C(=O)N3Cc4ccc(OCCC[P+](c5ccccc5)(c5ccccc5)c5ccccc5)cc4C3)c1)C2 | 37.6% (inactive) |
| COc1ccc(N2CCN(C3=C(Cl)C(=O)C(C)=C(C)C3=O)CC2)cc1 | 30% (inactive) |

Reference: PubChem BioAssay (NCI)
